Assay in all cases: DAPPL (digital affinity profiling via proximity ligation, sequencing); 10 mM Tris-HCl pH 7.5, 50 mM NaCl, 1 mM DTT, 4% glycerol, room temperature, 30 min; GST-TFs on glutathione beads, 16-mer random dsDNA library, 0.1% formaldehyde crosslink after washing; high values mean tight binding
Conditions in all cases: protein: recombinant; tags: N-terminal GST; dsDNA, one strand shown

One test concerns the target T1, FLI1 (Homo sapiens, UniProt Q01543 1-452).
T1 sequence: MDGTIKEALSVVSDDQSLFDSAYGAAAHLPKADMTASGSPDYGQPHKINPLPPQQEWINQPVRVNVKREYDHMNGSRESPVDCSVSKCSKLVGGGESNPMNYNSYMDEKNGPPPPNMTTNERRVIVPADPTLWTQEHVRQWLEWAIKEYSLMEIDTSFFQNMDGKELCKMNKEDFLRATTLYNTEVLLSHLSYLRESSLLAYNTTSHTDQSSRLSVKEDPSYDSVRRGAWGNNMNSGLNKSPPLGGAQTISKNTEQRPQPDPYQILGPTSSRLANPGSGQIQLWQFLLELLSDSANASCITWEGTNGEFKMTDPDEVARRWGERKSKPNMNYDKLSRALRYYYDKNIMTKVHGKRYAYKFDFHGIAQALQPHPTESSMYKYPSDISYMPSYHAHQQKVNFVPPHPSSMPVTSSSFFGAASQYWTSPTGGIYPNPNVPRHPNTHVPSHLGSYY
An outline of the steps: (§1)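 Human transcription factors fused to GST were expressed in yeast, captured on glutathione beads, given DNA barcodes and pooled with a GST-only negative control. Pools were incubated with 200 nmole of a 16-mer random double-stranded DNA library in Tris/NaCl/DTT/glycerol buffer at room temperature for 30 min. They were then washed, crosslinked with 0.1% formaldehyde, proximity-ligated (BsaI/T4 ligase, 1 h, 37 °C), PCR-amplified and sequenced on an Illumina NextSeq500. Binding signal is each 6-mer's read frequency for a factor divided by its frequency for the GST control.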

The target in a further test is T2, GABPA (Homo sapiens, UniProt Q06546 1-454).
T2 sequence: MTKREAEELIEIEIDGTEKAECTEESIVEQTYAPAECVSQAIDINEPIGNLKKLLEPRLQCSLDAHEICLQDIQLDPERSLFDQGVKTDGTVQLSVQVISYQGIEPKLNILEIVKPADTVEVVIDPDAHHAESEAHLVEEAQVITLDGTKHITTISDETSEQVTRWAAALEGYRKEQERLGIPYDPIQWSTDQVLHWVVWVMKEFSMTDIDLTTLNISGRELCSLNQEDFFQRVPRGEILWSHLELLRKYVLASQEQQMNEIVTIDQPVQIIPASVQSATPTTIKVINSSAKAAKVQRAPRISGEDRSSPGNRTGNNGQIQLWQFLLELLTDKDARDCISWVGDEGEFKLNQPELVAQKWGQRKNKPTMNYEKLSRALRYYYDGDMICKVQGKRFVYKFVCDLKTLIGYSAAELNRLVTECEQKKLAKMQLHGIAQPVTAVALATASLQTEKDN
An outline of the steps: as §1

The next test concerns the target SPIB (Homo sapiens, UniProt Q01892 1-262). An outline of the steps: as §1
In the next test the target is T3, SPIC (Homo sapiens, UniProt Q8N5J4 1-248).
T3 sequence: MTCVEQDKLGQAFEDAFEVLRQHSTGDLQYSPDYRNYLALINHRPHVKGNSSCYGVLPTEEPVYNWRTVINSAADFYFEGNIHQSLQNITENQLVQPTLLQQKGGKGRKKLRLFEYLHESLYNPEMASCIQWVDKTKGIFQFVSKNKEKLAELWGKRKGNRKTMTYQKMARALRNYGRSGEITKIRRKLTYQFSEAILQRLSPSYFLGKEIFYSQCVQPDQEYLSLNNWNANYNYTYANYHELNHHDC
An outline of the steps: as §1

In a further test the target is T4, ELK4 (Homo sapiens, UniProt P28324-2 1-405).
T4 sequence: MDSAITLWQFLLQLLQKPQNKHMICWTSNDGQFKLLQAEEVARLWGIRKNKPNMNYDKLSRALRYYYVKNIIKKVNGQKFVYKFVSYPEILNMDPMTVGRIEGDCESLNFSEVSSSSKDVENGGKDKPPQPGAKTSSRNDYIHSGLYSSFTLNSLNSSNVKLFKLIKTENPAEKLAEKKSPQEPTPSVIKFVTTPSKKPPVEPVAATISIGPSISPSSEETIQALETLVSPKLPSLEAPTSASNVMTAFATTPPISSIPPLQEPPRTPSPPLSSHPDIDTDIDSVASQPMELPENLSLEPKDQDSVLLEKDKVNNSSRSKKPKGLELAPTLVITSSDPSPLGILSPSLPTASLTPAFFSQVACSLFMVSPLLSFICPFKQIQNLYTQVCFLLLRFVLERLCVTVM
An outline of the steps:
as §1

The next test addresses T5, ETV2 (Homo sapiens, UniProt O00321 1-342).
T5 sequence: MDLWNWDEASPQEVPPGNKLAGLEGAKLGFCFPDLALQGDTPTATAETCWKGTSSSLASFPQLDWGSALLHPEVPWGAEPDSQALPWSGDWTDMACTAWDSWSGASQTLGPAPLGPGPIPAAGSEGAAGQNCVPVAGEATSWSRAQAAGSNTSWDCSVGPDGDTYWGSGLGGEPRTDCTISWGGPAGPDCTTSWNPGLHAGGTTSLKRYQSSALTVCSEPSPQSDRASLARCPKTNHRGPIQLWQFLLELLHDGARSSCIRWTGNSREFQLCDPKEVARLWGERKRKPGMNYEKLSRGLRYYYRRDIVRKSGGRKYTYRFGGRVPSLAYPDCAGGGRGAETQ
An outline of the steps: as §1

A further test addresses T6, ELF3 (Homo sapiens, UniProt P78545 1-371).
T6 sequence: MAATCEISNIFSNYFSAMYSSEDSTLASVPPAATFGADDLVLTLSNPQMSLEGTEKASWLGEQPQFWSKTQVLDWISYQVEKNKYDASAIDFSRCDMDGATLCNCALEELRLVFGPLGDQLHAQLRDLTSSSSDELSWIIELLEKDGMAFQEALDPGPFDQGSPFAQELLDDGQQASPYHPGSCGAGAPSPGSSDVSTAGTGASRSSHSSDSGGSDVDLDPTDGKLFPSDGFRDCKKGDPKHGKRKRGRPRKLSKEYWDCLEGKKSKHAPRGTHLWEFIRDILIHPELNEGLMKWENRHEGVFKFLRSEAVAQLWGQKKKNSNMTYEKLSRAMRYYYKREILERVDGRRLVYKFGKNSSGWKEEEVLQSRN
An outline of the steps: as §1

The target in a further test is ETV1 (Homo sapiens, UniProt P50549 1-477). A digest of the protocol: as §1
Chain of ETV1 (P50549 whole entry): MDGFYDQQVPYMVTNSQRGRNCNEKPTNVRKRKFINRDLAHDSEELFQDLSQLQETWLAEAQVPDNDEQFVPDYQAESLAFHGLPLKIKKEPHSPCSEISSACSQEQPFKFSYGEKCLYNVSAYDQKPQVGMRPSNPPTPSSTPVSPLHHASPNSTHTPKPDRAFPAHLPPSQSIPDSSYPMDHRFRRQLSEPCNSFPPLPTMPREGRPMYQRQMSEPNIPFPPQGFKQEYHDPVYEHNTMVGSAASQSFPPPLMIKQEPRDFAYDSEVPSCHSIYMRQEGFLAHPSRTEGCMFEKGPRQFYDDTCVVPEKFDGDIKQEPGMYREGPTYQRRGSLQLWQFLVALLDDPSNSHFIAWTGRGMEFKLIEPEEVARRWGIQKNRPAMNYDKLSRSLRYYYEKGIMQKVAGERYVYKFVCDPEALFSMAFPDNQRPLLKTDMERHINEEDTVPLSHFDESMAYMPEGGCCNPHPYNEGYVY
In another test the target is T7, ERF (Homo sapiens, UniProt P50548 1-548).
T7 sequence: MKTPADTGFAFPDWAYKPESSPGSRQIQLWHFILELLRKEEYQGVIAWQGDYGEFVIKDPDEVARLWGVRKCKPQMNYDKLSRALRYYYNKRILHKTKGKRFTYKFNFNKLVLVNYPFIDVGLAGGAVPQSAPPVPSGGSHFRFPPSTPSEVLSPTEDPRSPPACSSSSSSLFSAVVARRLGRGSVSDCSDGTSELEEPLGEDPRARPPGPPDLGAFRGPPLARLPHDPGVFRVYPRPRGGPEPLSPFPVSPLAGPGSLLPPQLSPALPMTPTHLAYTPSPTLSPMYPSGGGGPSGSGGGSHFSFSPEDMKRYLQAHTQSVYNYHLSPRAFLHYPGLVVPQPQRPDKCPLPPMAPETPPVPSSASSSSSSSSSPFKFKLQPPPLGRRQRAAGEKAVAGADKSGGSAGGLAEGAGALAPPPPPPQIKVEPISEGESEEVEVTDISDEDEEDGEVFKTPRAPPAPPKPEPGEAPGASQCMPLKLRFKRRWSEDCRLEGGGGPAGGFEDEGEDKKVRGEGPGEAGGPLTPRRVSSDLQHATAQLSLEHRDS
An outline of the steps:
as §1

For another test, the target named is T8, ETV3L (Homo sapiens, UniProt Q6ZN32 1-361).
T8 sequence: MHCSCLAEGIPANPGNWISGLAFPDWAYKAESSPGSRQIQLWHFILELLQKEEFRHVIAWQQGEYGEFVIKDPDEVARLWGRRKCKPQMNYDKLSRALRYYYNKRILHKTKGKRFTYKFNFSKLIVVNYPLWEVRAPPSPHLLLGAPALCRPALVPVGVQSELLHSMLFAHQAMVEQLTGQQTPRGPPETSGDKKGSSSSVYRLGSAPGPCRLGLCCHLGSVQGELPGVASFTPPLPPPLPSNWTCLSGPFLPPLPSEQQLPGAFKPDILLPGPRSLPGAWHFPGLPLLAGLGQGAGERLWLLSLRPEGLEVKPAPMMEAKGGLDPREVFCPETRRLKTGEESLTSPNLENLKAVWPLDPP
A digest of the protocol:
as §1

A further test has as its target T9, ETV7 (Homo sapiens, UniProt Q9Y603 1-341).
T9 sequence: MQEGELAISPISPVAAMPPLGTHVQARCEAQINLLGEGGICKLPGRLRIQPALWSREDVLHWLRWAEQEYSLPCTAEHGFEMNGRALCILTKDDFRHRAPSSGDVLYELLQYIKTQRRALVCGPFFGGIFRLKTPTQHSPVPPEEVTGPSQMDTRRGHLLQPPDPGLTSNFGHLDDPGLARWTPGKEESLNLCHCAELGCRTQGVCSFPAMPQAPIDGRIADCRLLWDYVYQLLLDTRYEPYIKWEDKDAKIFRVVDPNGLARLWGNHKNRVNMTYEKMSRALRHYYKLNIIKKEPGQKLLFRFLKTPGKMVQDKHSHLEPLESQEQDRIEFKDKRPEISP
An outline of the steps:
as §1

Chain of SPIB (Q01892 whole entry): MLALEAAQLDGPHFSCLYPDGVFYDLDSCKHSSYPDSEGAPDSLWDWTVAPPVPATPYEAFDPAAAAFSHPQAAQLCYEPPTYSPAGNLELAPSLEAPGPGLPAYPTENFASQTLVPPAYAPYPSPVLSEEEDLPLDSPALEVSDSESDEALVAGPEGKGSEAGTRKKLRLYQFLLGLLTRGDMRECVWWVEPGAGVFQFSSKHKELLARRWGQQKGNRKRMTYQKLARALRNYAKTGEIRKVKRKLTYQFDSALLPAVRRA

With ATGCGT, the binding signal with FLI1 was 1.06 fold enrichment (6-mer frequency, TF over GST control); with GABPA, 1.07 fold enrichment (6-mer frequency, TF over GST control); with SPIB, 1.03 fold enrichment (6-mer frequency, TF over GST control); with SPIC, 1.07 fold enrichment (6-mer frequency, TF over GST control); with ELK4, 1.15 fold enrichment (6-mer frequency, TF over GST control); with ETV2 it was 1.18 fold enrichment (6-mer frequency, TF over GST control). In addition, the binding signal with ELF3 is 1.07 fold enrichment (6-mer frequency, TF over GST control); with ETV1, 1.02 fold enrichment (6-mer frequency, TF over GST control); with ERF it was 1.01 fold enrichment (6-mer frequency, TF over GST control); with ETV3L, 1.1 fold enrichment (6-mer frequency, TF over GST control); with ETV7, 1.16 fold enrichment (6-mer frequency, TF over GST control).
